The values below come from PubChem BioAssay AID1625 (Sanford-Burnham Center for Chemical Genomics, 2009).

The campaign covered roughly 190,000 compounds. About 570 (0.3%) were called active.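 Rule for the calls: active = z-score above 3 at 5 µM with at least 500 cells counted in the well; inconclusive = wells under 500 cells, flagged as cytotoxic or low count; inactive = the rest.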 What follows is part of a selection rich in actives, with near analogues and random picks from the rest.

A short description of the assay: insulin promoter activators in MIN6 cells, imaging, high-content screening, mouse beta cells (AID 1625).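 For cell count: total cells summed across four imaged fields per well.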 The note with it: MIN6 insulin promoter-GFP reporter, at 5 µM; cell count: measured here: cytotoxicity, nuclei count; z-score: stronger effect = higher value.
Turning to `CN(C)S(=O)(=O)c1cccc(-c2nn(-c3ccccc3)cc2/C=C2\SC(=S)N(CC(=O)O)C2=O)c1`, the cell count stood at 1060 cells and the z-score was -0.06 (inactive).

As to `O=C(CCN1C(=O)/C(=C/c2cccs2)SC1=S)NNC(=O)c1cccc(O)c1`, the cell count is 1100 cells and the z-score was 3.43 (active).

Take `CC(=O)c1ccc(-c2ccc(Cn3c(C)nc4cc(N)c(C)nc43)cc2)cc1`: the cell count came out at 1520 cells and the z-score is 0.28 (inactive).

On to `CC(=O)N(OCc1ccc(OC(C)C)c(Cl)c1)C(C)=O`, for which the cell count is 1050 cells and the z-score was -0.14 (inactive).

Regarding `CCOC(=O)CN(C(=O)COc1nc(-c2ccccc2)cc(C)c1C#N)c1ccc(F)cc1`, the cell count was 1080 cells and the z-score was -0.04 (inactive).

Regarding `Cn1c(SCC(=O)c2ccc(F)cc2)nnc1-c1ccccn1`, the cell count was found to be 1430 cells and the z-score is -0.19 (inactive).

`CN1CCNC(=O)C1CC(=O)NCCC1=CCCCC1` (stereo unspecified): the cell count is 1390 cells and the z-score was 3.77 (active).

Take `CCc1nnc(NC(=O)CCC(=O)NCc2ccccc2OC)s1`: the cell count amounted to 1600 cells and the z-score is 4.05 (active).

`CN1CCN(c2ccc(S(=O)(=O)N3CCOCC3)cc2NC(=O)CCc2ccccc2)CC1`: the cell count was 1040 cells and the z-score was 0.32 (inactive).

On to `O=C(NCc1ccc(F)cc1)C1CCC(CNc2c(N3CCOCC3)c(=O)c2=O)CC1` (stereo unspecified), for which the cell count is 1000 cells and the z-score is -0.88 (inactive).

Consider `COc1cc(/C=N/Nc2nc3ccccc3s2)ccc1O`, for which the cell count was determined as 924 cells and the z-score was -0.19 (inactive).

With `COc1ccc(NC(=O)CCN2C(=O)/C(=C/c3ccc4c(c3)OCO4)SC2=S)cc1`, the cell count turned out to be 965 cells and the z-score is -0.34 (inactive).

Regarding `S=c1[nH]nc(-c2cccs2)n1/N=C/c1cn(-c2ccccc2)nc1-c1ccc(Cl)cc1`, the cell count worked out at 941 cells and the z-score is -0.14 (inactive).

With `CCCCSc1nnc2c(n1)OC=Nc1ccccc1-2`, the cell count came out at 1140 cells and the z-score is -0.42 (inactive).

Take `CCOc1c2ccc(C(=O)NCc3ccc(OC(F)(F)F)cc3)cc2nn1C`: the cell count amounted to 1370 cells and the z-score was 2.39 (inactive).

With `CCOC(=O)C1=NN(c2ccc(Cl)cc2)/C(=C/C2=NCCc3cc(OC)c(OC)cc32)S1`, the cell count came out at 1380 cells and the z-score was 0.35 (inactive).

On to `CNC(=S)NNC(=O)c1oc2nc(-c3ccccc3)cc(-c3ccco3)c2c1N`, for which the cell count is 871 cells and the z-score is 3.41 (active).

For the compound `O=C(Cc1ccccc1)N1N=C(c2ccncc2)CC1(O)C(F)(F)F` (stereo unspecified), the cell count is 1110 cells and the z-score was -0.48 (inactive).

Turning to `COC(=O)c1sccc1NC(=O)c1csc2c1CCCC2`, the cell count is 1260 cells and the z-score is -0.75 (inactive).

In the case of `Cc1cccc(N(C)C(=O)c2cc3c(=O)[nH]c4ccc(C)cc4c3s2)c1`, the cell count came out at 642 cells and the z-score is -0.64 (inactive).

Consider `CCOCCCN(C(=O)Cn1nnc(-c2ccc(OC)c(OC)c2)n1)C(CC)C(=O)NC1CCCC1` (stereo unspecified), for which the cell count is 1200 cells and the z-score was 1.26 (inactive).

With `COc1ccc(Nc2cc(=O)n(-c3ccccc3)c3c2c(=O)n(C)c(=O)n3C)cc1`, the cell count was 991 cells and the z-score was 0.04 (inactive).

Take `CCOC(=O)C1CCN(C(=O)Nc2cccc(OC)c2)CC1`: the cell count came out at 1010 cells and the z-score was -0.44 (inactive).

Consider `CCc1nnc(NC(=O)Cc2cccs2)s1`, for which the cell count came out at 1560 cells and the z-score is 0.7 (inactive).

Turning to `COc1ccc(OC)c(CNC(=O)c2cc(=O)[nH]c3ccc(S(=O)(=O)N4CCCC4)cc23)c1`, the cell count worked out at 1540 cells and the z-score was -0.29 (inactive).

Consider `CCc1nnc(NC(=O)CCC(=O)O)s1`, for which the cell count came to 879 cells and the z-score is -0.23 (inactive).

As for `CC1Cc2ccccc2N1S(=O)(=O)c1ccc(Cl)nc1` (stereo unspecified), the cell count was determined as 1130 cells and the z-score was 0.1 (inactive).

As to `O=C(O)CC1=C(Nc2ccccc2)C(=O)N(c2ccccc2)C1c1ccc(Cl)cc1` (stereo unspecified), the cell count is 1370 cells and the z-score is -0.28 (inactive).

Turning to `COC(=O)c1scc(S(=O)(=O)C(C)(C)C)c1-n1cccc1`, the cell count came out at 1430 cells and the z-score was 0.89 (inactive).

For `COc1ccc(OC)c(S(=O)(=O)NCCC(C)C)c1`, the cell count came out at 1220 cells and the z-score is -0.95 (inactive).

Regarding `Cc1nc(COc2cccc(Cl)c2)sc1C(=O)/C=C/N(C)C`, the cell count is 1040 cells and the z-score was 0.55 (inactive).

Turning to `CCOc1cccc(SCc2noc(C(=O)NC(C)C)c2C(=O)O)c1`, the cell count came out at 1590 cells and the z-score was -0.64 (inactive).

In the case of `CCOc1ccc(OCC)c(-c2c(=O)n(OCc3ccc(Cl)cc3)c3ccccc3[n+]2[O-])c1`, the cell count came to 1410 cells and the z-score was 3.34 (active).

As for `Cc1nc(Cl)c(C#N)c2c1CCCC2`, the cell count is 1110 cells and the z-score was 0.33 (inactive).

Consider `O=C(CCn1nnc2ccccc2c1=O)N[C@@H](Cc1c[nH]c2ccccc12)C(=O)O`, for which the cell count was 1030 cells and the z-score is 0.15 (inactive).

Regarding `COc1cc2c(C(=O)N3CCN(C)CC3)c(CSc3ccccc3)n(C)c2cc1Br`, the cell count is 1290 cells and the z-score is -0.8 (inactive).

On to `Cc1ccc(C(=O)NC(=S)NCc2cccnc2)cc1`, for which the cell count amounted to 1660 cells and the z-score is 1.63 (inactive).

For the compound `Cn1nc(C(C)(C)C)c([N+](=O)[O-])c1C(N)=O`, the cell count stood at 1080 cells and the z-score was -0.1 (inactive).

On to `O=C(Cc1nn[nH]n1)NCCC1=CCCCC1`, for which the cell count was determined as 1260 cells and the z-score was -0.63 (inactive).

For the compound `CN1CCN(C(=O)/C(=C\c2ccc3c(c2)OCO3)NC(=O)c2cccs2)CC1`, the cell count turned out to be 1300 cells and the z-score is 0.04 (inactive).

For the compound `O=C(CN1CCN(Cc2ccccc2)CC1)NC(c1ccccc1)c1ccccc1`, the cell count amounted to 847 cells and the z-score was 0.25 (inactive).

As to `COc1ccc(Cc2nnc(NC(=O)Cc3cccs3)s2)cc1`, the cell count was 1270 cells and the z-score was 3.48 (active).

In the case of `Cc1oc(-c2ccccc2F)nc1CS(=O)(=O)CC(=O)NCCCN(C)C1CCCCC1`, the cell count was 1560 cells and the z-score is 0.14 (inactive).

Take `O=C(CCCN1C(=O)/C(=C\c2ccccc2)SC1=S)Nc1ccccc1O`: the cell count turned out to be 1110 cells and the z-score is -1.05 (inactive).

Regarding `O=S(=O)(NC(=S)Nc1ccccc1)c1ccc(F)cc1`, the cell count is 1080 cells and the z-score was -0.63 (inactive).

With `CC(C)N1CCC(NC(=O)Nc2ccccc2)CC1`, the cell count came to 1410 cells and the z-score was -0.24 (inactive).

Consider `CCN(CC)c1ccc(C(=O)N/N=C/c2ccc(N3CCOCC3)cc2)cc1`, for which the cell count was determined as 1830 cells and the z-score is 3.38 (active).

On to `COc1ccc(-c2[nH]ncc2CN(Cc2nccn2C)C(C)C)cc1F`, for which the cell count was 1490 cells and the z-score was -1.07 (inactive).

For the compound `Cc1ccc(C(=O)NC(=S)Nc2ccc(N3CCOCC3)cc2)cc1`, the cell count amounted to 1440 cells and the z-score was -0.06 (inactive).

As for `COc1ccc(F)cc1S(=O)(=O)N1CCCCC1`, the cell count amounted to 1090 cells and the z-score was 0.19 (inactive).

Regarding `O=C(CN1C(=O)CC(c2ccccc2)S(=O)(=O)c2ccccc21)NC1CCCC1` (stereo unspecified), the cell count amounted to 1220 cells and the z-score was -1.1 (inactive).

`COc1ccc(OC)c(-c2c(=O)n(OCc3ccccc3Br)c3ccccc3[n+]2[O-])c1`: the cell count came to 1330 cells and the z-score is -0.44 (inactive).

For the compound `CCOC(=O)C1CCN(C(=O)Nc2ccc(C)c(Cl)c2)CC1`, the cell count stood at 1020 cells and the z-score is -0.22 (inactive).
